FBW7 activator: activators of human E3 ligase FBW7; actives 0.13% (n = 650,000); normalized activity (activation), % at 26.1 µM; Q969H0; AlphaScreen FBW7–phospho-cyclin E peptide binding, activator screen; in the data active = normalized activity above about 1.9%;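 note: purified mutant Fbw7 with reduced substrate affinity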
Target sequence (Q969H0 whole entry, looked up): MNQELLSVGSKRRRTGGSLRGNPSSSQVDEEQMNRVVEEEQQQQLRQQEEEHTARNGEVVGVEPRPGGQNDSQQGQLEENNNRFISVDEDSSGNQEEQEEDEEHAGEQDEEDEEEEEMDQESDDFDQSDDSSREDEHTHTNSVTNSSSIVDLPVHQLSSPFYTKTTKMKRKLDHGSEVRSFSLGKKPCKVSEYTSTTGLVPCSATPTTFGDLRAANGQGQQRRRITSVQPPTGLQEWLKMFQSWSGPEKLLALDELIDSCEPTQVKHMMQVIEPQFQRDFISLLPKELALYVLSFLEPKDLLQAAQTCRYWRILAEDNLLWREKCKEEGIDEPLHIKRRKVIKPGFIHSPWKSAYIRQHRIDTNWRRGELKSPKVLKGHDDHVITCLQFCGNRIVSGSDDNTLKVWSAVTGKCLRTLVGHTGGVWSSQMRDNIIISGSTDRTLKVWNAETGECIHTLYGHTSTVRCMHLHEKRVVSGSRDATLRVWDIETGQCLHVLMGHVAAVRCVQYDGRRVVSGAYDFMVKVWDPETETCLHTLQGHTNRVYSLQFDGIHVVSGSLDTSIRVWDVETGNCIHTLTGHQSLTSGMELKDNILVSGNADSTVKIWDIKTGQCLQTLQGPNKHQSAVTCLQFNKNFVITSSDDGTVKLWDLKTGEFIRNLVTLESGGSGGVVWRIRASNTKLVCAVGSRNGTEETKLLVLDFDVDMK
TEAD-YAP block: TEAD-YAP interaction inhibition; HEK-TIYL cells, TEAD-Gal4/YAP UAS-luciferase luminescence; inhibition, % at 9.12 µM; actives 1.4% (n = 640,000); in the data active = inhibition above about 32%;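 note: 0% = median of test compound wells and 100% = reference inhibitor wells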
MITF inh: human MITF inhibition, primary screen | O75030 | AlphaScreen MITF homodimerization, bead proximity signal | inhibition, % at 2.6 µM | actives 0.91% (n = 650,000); in the data active = inhibition above about 50%;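 note: 0% = vehicle wells with protein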
GPR151 ag: activators of human GPR151 | Q8TDV0 | PathHunter beta-arrestin GPR151 cells, luminescence | activation, % at 11.2 µM | actives 1% (n = 650,000); in the data active = activation above about 4.9%;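 note: 0% = median of compound wells and 100% = cells with positive control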
MITF confirm: human MITF inhibition, confirmation; AlphaScreen MITF homodimerization, biotin/His-MITF beads; actives 16% (n = 4,700); shares compounds with MITF inh; inhibition, % at 2.6 µM;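 active = inhibition above a cutoff derived from the DMSO control wells, cut at about 28% in these data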;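 note: 0% = MITF dimer wells with DMSO only; inhibitors lower the bead chemiluminescence by keeping MITF from dimerizing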
AlphaScreen DR: optically interferes with AlphaScreen signal in dose response; shares compounds with MITF inh; AlphaScreen optical interference counterscreen, cell-free; IC50, µM; actives 6% (n = 480); call rule not given here
AlphaScreen intf2: AlphaScreen optical interference, counter-screen; shares compounds with MITF inh; AID 1259376; LysRS AlphaScreen counterscreen, signal interference, triplicate; inhibition, % at 2.6 µM; actives 7.6% (n = 4,700);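 active = inhibition above a cutoff derived from the DMSO control wells, cut at about 30% in these data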
An asterisk follows results filed as active; · = no result given. The list is not random: actives were taken first. Their share in the collection is about 3.5%.

SMILES	FBW7 activator	TEAD-YAP block	MITF inh	GPR151 ag	MITF confirm	AlphaScreen intf2	others
Cc1nc(Nc2cccc(N(C)C)c2)nc(Nc2cccc(N(C)C)c2)c1[N+](=O)[O-]	-0.8	-2.2	26.2	1.5	·	·
Cc1cccc(NC(=O)CSc2ncc(-c3ccccc3)[nH]2)c1	-0.1	-1.8	80.6*	2.4	-7.0	-1.5
O=C(c1ccc([N+](=O)[O-])cc1)N1CCN(Cc2cccc3ccccc23)CC1	-0.4	-5.5	57.7*	2.0	29.0*	16.4	AlphaScreen DR=>5.48
COc1cccc(CN2CCN(Cc3ccccn3)CC2)c1OC	-0.4	-7.6	63.9*	-0.1	-4.3	13.1
COc1ccc(CCNC(=O)C(=O)Nc2cccc(Br)c2)cc1	-0.3	-4.8	26.0	-1.5	·	·
COc1cccc(NC(=O)CSc2nnc(-c3ccncc3)n2-c2ccccc2C)c1	0.0	14.4	-22.5	-0.3	·	·
CCN(CC)CC(=O)Nc1ccccc1	-0.1	-4.4	0.3	-0.4	·	·
Cc1nn(C(=O)C2CCCN2S(=O)(=O)c2ccc(Cl)cc2)c(C)c1Sc1ccc([N+](=O)[O-])cc1 (centres undefined)	-0.1	-0.1	66.6*	-1.1	11.8	16.7
COc1cccc(CN2CCN(C3CCCCCC3)CC2)c1OC	-0.4	6.7	71.0*	-0.9	-4.9	11.1
CN(C)c1cccc(Nc2nc(C(=O)NC3CCN(Cc4ccccc4)CC3)cs2)c1	-0.2	-10.9	57.6*	-0.7	24.8	16.1
COc1ccc(CCNC(=O)c2ccc(Cn3c(SCC(=O)NCc4ccccc4)nc4cc5c(cc4c3=O)OCO5)cc2)cc1OC	-0.1	5.1	-9.6	0.0	·	·
Clc1cc(Br)ccc1OCCOCCn1ccnc1	-0.1	-26.2	45.2	-0.8	·	·
Cc1ccccc1-n1nc2c(c1NC(=O)c1ccccc1Br)CSC2	-0.1	3.9	-1.9	0.8	·	·
CCCCOc1ccc(NC(=O)c2sc3nc4c(c(-c5ccc(C)o5)c3c2N)CCCC4)cc1	-0.2	-1.3	-4.7	-0.3	·	·
Cc1cccc(OCC(=O)NCCc2ccc(N3CCCC3)cc2)c1	-0.6	1.9	52.9*	0.4	-1.6	-0.6
O=C1C(=O)N(CCBr)C(c2ccccc2)/C1=C(\O)c1ccccc1 (centres undefined)	0.2	-11.7	59.1*	0.0	-2.2	-0.7
CC1CN(CC(=O)Nc2ccc(F)cc2)CC(C)O1 (centres undefined)	-0.1	3.8	55.2*	2.6	13.2	13.4
CC(C)(C)c1ccc(/C=C/C(=O)N2CCC(C(N)=O)CC2)cc1	-0.1	-12.8	65.3*	0.5	-6.0	-10.4
NC(=O)c1cc2ccc(O)cc2oc1=Nc1ccc(-c2ccccc2)cc1	1.4	-8.9	13.4	0.8	·	·
Cc1cccc(C(=O)N2CCN(c3oc(-c4ccc(Cl)cc4)nc3C#N)CC2)c1	-0.1	0.7	74.9*	0.2	5.8	-2.8
CCN(CC)c1nc(Nc2cc(OC)c(OC)c(OC)c2)nc(Nc2cc(OC)c(OC)c(OC)c2)n1	0.3	10.9	5.3	2.4	·	·
COc1ccc(/C=C/C(=O)Nc2ccc([N+](=O)[O-])cc2Br)cc1	0.1	5.6	8.9	2.0	·	·
Cc1[nH]n(-c2ncc(C(=O)O)c(=O)[nH]2)c(=O)c1Cc1ccccc1	-0.2	0.0	82.6*	0.5	63.5*	94.7*
Cc1ccc(N=c2c([N+](=O)[O-])nn(-c3cccc(C)c3)n2O)cc1	-0.8	2.8	22.1	0.6	·	·
c1ccc(Nc2nc(Nc3ccccc3)c3cn[nH]c3n2)cc1	1.1	-76.5	14.5	0.6	·	·
SMILES	FBW7 activator	TEAD-YAP block	MITF inh	GPR151 ag	MITF confirm	AlphaScreen intf2	others
CC1=NNC(=O)C1CCc1ccncc1 (centres undefined)	0.7	11.1	23.1	-0.6	·	·
COC(=O)c1cccc(NC(=O)CCOc2ccccc2)c1	0.1	-11.0	51.2*	-0.9	-0.3	7.2
COc1c(O)cc(O)cc1O	0.3	-14.1	71.8*	-2.2	60.2*	-1.4	AlphaScreen DR=>6.48
Cc1ccc(-c2csc3nc(CNCCN(C)C)[nH]c(=O)c23)cc1	-0.8	0.2	95.6*	3.1	16.2	83.4*
CCc1ccc(CN2CCN(S(=O)(=O)c3ccc4ccccc4c3)CC2)cc1	0.1	0.3	39.2	1.0	·	·
CCc1ccc(/C=C2/N=C(c3ccc(NC(C)=O)cc3)OC2=O)cc1	-0.1	2.1	25.0	-0.3	·	·
C=CCc1ccc(OCCOCCN2CCN(CC)CC2)c(OC)c1	-0.3	-10.8	65.3*	-1.0	13.9	14.6
N#C/C(=C\c1ccc(OC(=O)c2ccccn2)cc1)C(N)=O	0.0	10.3	53.0*	-1.0	30.9*	55.7*
C=C(C)CSc1nc2c(c(=O)n1-c1ccccc1)C1(CCCCC1)Cc1ccccc1-2	0.0	2.3	20.0	-1.1	·	·
C=CCOc1ccccc1CN(C)CCc1ccccn1	0.2	8.9	64.8*	-0.4	-11.7	-7.2
COc1ccccc1CN1CCN(Cc2ccc(C(F)(F)F)cc2)CC1	-0.2	-15.8	60.4*	0.7	6.4	13.5
CCn1c(=O)c2c(nc(SCC(=O)NC(C)(C)C)n2C)n(C)c1=O	-0.1	-5.8	6.2	0.8	·	·
COc1ccc(NC(=O)CN(C)C(C)C(=O)Nc2ccc(NC(C)=O)cc2)cc1 (centres undefined)	0.0	7.5	7.1	0.6	·	·
O=[N+]([O-])c1ccccc1CN1CCC(N2CCc3ccccc3C2)CC1	-0.2	5.7	71.5*	-1.9	13.1	27.3
O=C(CC(NCc1ccccn1)C(=O)O)Nc1ccc(F)cc1 (centres undefined)	-0.1	-14.9	107.7*	2.3	101.8*	100.3*
O=C(N/N=C/c1ccc(O)cc1)c1cccc(O)c1	-0.1	23.2	-2.1	-5.9	·	·
O=c1[nH]cc(N=Cc2ccc(O)cc2)c(=O)[nH]1	0.6	-0.9	-2.4	-0.8	·	·
C=CCn1c2cc(C)oc2c2cnn(CC(=O)NCc3nc4ccccc4[nH]3)c(=O)c21	-0.1	-8.5	-7.8	-1.0	·	·
COc1cc(C(c2cc(Cl)c3cccnc3c2O)N2CCCC2)cc(OC)c1OC (centres undefined)	-0.9	15.6	36.6	1.2	·	·
Cc1ccc(C2=C(c3ccc(C)cc3)N3CCS(=O)(=O)N=C3S2)cc1	0.0	9.1	13.1	-1.3	·	·
CC1CN(CC(=O)N(C)CC2CCCCO2)Cc2cc(Cl)ccc2O1 (centres undefined)	0.0	4.5	55.4*	2.1	-4.2	-1.0
Cc1noc(CNC(=O)COc2ccc(C(C)C)cc2)n1	0.2	-5.8	1.2	-1.0	·	·
COc1cccc(CN2CCN(Cc3cccc(Br)c3)CC2)c1OC	-0.2	0.7	69.6*	0.2	4.6	3.3
N#Cc1cc([N+](=O)[O-])ccc1NC(=O)COC(=O)c1cc(-c2ccco2)nc2ccccc12	0.2	3.1	50.6*	1.7	41.1*	-2.6	AlphaScreen DR=>7.03
CC1CCN(C(=O)C2CCN(Cc3ccccc3O)CC2)CC1	0.8	3.4	38.2	-1.0	·	·
O=C(N/N=C\c1cccc([N+](=O)[O-])c1)c1cnccn1	-0.1	-21.2	65.5*	-0.5	1.1	15.2
